The source of these data is publication PMC7862700, “An all-to-all approach to the identification of sequence-specific readers for epigenetic DNA modifications on cytosine”.

Common to all, as to assay: DAPPL (digital affinity profiling via proximity ligation, sequencing); 10 mM Tris-HCl pH 7.5, 50 mM NaCl, 1 mM DTT, 4% glycerol, room temperature, 30 min; GST-TFs on glutathione beads, 16-mer random dsDNA library, 0.1% formaldehyde crosslink after washing; high values mean tight binding
One assay deals with T1, FLI1 (Homo sapiens, UniProt Q01543 1-452).
T1 sequence: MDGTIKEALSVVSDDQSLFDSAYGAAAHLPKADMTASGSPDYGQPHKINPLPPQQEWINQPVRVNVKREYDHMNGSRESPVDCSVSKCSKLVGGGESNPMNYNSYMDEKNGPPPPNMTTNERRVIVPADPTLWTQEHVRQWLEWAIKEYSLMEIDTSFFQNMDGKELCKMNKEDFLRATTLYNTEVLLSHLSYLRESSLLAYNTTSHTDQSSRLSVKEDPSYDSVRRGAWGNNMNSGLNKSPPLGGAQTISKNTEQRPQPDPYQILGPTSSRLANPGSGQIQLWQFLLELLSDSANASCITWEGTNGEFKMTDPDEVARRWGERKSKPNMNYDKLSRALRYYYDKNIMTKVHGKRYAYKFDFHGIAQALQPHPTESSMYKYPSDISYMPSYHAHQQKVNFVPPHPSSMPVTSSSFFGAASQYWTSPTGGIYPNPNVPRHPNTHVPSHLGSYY
Conditions: protein: recombinant; tags: N-terminal GST; dsDNA, one strand shown. In a few lines:
(§1)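 Each value of binding signal is a hexamer's read frequency for a factor divided by the same hexamer's frequency in the tag-only sample. Barcoded, bead-captured GST fusions of human transcription factors made in yeast were pooled with that sample and incubated with 200 nmole of a random double-stranded 16-mer DNA library in Tris/NaCl/DTT/glycerol buffer at room temperature for 30 min. Washing, 0.1% formaldehyde crosslinking, proximity ligation, PCR and Illumina NextSeq500 sequencing followed.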

The target in a further assay is T2, ELK1 (Homo sapiens, UniProt P19419 1-428).
T2 sequence: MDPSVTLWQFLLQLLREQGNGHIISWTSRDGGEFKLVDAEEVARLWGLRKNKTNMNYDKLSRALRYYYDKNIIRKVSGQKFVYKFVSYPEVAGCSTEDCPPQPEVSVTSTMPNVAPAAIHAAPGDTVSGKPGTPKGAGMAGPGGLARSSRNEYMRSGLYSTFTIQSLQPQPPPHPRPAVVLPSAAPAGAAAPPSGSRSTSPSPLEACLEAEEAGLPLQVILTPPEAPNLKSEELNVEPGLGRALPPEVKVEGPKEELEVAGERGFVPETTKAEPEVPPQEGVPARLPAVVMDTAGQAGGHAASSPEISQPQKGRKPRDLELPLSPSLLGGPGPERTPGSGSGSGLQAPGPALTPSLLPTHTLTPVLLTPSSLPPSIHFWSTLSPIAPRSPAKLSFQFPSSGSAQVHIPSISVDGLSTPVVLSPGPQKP
Conditions: protein: recombinant; tags: N-terminal GST; dsDNA, one strand shown. The gist of the method: as §1

The target in another assay is T3, GABPA (Homo sapiens, UniProt Q06546 1-454).
T3 sequence: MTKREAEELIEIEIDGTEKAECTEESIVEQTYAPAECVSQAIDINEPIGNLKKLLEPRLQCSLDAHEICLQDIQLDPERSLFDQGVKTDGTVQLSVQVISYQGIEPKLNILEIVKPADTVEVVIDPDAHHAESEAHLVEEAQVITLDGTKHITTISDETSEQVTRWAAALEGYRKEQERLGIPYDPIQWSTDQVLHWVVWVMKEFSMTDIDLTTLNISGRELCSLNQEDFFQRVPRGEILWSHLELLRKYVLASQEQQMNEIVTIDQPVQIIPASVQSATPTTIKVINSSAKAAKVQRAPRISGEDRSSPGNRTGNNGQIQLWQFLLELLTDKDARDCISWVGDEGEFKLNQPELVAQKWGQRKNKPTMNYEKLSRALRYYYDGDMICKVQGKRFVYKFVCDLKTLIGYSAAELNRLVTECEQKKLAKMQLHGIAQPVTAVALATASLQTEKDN
Conditions: protein: recombinant; tags: N-terminal GST; dsDNA, one strand shown. The gist of the method: as §1

A further assay concerns the target T4, ERG (Homo sapiens, UniProt P11308 1-479).
T4 sequence: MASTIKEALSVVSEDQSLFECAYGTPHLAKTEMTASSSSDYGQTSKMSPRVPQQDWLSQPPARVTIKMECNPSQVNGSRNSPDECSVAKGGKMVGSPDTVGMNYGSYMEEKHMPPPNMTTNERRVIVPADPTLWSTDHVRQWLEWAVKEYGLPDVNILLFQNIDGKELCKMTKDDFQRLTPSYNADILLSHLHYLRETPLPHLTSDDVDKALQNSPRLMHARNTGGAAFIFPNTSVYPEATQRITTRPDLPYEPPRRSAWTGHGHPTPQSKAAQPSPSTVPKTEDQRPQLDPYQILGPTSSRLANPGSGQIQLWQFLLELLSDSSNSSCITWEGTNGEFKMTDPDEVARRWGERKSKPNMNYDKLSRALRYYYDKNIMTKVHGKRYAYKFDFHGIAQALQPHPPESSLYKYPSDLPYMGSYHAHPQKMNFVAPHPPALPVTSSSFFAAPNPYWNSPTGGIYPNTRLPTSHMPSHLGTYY
Particulars: protein: recombinant; tags: N-terminal GST; dsDNA, one strand shown. The gist of the method:
as §1

The target in another assay is ELF1 (Homo sapiens, UniProt P32519 1-619). Conditions: protein: recombinant; tags: N-terminal GST; dsDNA, one strand shown. The gist of the method:
as §1

The target of the next assay is T5, EHF (Homo sapiens, UniProt Q9NZC4 1-300).
T5 sequence: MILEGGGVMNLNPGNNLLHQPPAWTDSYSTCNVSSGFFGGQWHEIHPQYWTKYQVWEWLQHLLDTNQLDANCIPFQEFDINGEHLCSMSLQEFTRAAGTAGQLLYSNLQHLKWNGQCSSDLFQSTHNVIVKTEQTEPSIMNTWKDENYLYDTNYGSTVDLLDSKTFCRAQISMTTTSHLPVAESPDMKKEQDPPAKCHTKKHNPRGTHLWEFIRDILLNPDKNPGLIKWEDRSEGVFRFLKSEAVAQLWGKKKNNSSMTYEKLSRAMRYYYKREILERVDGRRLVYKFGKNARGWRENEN
Particulars: protein: recombinant; tags: N-terminal GST; dsDNA, one strand shown. In a few lines:
as §1

A further assay deals with SPI1 (Homo sapiens, UniProt P17947 1-270). Particulars: protein: recombinant; tags: N-terminal GST; dsDNA, one strand shown. In a few lines: as §1
Another assay addresses SPIB (Homo sapiens, UniProt Q01892 1-262). Conditions: protein: recombinant; tags: N-terminal GST; dsDNA, one strand shown. The gist of the method: as §1
For a further assay, the target named is T6, ELK3 (Homo sapiens, UniProt P41970 1-407).
T6 sequence: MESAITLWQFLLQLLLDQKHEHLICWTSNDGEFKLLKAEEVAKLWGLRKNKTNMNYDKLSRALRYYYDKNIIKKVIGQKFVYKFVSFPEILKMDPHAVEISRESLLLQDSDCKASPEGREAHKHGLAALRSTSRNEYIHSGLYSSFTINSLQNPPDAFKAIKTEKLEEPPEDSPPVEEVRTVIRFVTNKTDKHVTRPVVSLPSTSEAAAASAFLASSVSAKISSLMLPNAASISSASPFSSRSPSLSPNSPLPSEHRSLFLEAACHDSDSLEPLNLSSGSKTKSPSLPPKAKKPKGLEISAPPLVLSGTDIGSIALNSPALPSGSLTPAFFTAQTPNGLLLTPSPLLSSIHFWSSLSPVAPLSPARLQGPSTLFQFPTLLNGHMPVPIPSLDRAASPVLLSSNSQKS
Conditions: protein: recombinant; tags: N-terminal GST; dsDNA, one strand shown. In a few lines: as §1

Another assay has as its target T7, FEV (Homo sapiens, UniProt Q99581 1-238).
T7 sequence: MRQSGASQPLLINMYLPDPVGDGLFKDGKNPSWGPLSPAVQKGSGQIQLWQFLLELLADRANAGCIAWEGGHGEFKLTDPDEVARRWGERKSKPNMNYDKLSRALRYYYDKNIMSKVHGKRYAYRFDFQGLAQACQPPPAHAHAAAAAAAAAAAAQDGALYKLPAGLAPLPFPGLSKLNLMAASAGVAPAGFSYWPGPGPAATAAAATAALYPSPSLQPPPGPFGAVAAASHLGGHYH
Conditions: protein: recombinant; tags: N-terminal GST; dsDNA, one strand shown. The gist of the method:
as §1

Another assay deals with ETV5 (Homo sapiens, UniProt P41161 1-510). Conditions: protein: recombinant; tags: N-terminal GST; dsDNA, one strand shown. The gist of the method: as §1
Sequence of ETV5 (P41161 whole entry): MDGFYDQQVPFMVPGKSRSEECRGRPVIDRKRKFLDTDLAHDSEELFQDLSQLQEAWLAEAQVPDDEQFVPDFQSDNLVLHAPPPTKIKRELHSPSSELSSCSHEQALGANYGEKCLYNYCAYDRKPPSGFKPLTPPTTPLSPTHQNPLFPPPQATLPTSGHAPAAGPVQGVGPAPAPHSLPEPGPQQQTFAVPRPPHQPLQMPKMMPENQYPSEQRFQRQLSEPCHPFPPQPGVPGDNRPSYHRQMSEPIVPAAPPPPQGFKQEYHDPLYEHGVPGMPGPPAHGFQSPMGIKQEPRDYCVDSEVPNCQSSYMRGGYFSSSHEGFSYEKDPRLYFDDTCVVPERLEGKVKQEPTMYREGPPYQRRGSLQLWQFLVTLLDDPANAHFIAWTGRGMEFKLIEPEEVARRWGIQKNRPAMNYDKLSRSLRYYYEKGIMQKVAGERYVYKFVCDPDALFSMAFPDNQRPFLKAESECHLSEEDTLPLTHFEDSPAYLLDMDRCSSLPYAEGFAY
The next assay has as its target HSF1 (Homo sapiens, UniProt Q00613 1-529). Conditions: protein: recombinant; tags: N-terminal GST; chain copies: 3; dsDNA, one strand shown. In a few lines: as §1
In another assay the target is T8, SPIC (Homo sapiens, UniProt Q8N5J4 1-248).
T8 sequence: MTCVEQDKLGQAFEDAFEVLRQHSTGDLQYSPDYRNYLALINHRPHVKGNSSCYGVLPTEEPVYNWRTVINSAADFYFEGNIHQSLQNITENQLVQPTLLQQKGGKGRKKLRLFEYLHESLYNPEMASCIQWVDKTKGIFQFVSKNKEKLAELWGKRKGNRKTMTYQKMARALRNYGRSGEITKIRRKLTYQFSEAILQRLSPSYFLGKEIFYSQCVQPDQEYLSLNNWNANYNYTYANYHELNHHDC
Conditions: protein: recombinant; tags: N-terminal GST; dsDNA, one strand shown. The gist of the method: as §1

The next assay has as its target ELF4 (Homo sapiens, UniProt Q99607 1-663). Particulars: protein: recombinant; tags: N-terminal GST; dsDNA, one strand shown. In a few lines:
as §1

In another assay the target is T9, ELK4 (Homo sapiens, UniProt P28324-2 1-405).
T9 sequence: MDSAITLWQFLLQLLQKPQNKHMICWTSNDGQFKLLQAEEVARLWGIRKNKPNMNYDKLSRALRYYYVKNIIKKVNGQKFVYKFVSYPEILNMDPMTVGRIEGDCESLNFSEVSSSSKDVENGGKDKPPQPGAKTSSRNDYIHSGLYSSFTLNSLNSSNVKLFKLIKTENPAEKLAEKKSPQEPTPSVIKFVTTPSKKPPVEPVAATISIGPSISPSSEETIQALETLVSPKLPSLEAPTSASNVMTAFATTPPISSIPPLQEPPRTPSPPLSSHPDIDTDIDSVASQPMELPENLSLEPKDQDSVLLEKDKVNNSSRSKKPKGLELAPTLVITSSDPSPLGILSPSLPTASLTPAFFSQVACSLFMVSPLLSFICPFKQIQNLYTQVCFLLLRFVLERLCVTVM
Conditions: protein: recombinant; tags: N-terminal GST; dsDNA, one strand shown. In a few lines:
as §1

The target in the next assay is T10, ETV2 (Homo sapiens, UniProt O00321 1-342).
T10 sequence: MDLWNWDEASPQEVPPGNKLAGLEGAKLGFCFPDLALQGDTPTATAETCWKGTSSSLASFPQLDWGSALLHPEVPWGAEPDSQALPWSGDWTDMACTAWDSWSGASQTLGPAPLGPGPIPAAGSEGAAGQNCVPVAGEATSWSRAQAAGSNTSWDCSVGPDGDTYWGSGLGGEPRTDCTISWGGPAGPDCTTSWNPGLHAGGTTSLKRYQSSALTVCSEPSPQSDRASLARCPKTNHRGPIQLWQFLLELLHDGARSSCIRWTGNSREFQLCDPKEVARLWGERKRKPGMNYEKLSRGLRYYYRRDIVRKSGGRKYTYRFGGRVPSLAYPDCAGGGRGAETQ
Conditions: protein: recombinant; tags: N-terminal GST; dsDNA, one strand shown. In a few lines:
as §1

The next assay concerns the target T11, ELF3 (Homo sapiens, UniProt P78545 1-371).
T11 sequence: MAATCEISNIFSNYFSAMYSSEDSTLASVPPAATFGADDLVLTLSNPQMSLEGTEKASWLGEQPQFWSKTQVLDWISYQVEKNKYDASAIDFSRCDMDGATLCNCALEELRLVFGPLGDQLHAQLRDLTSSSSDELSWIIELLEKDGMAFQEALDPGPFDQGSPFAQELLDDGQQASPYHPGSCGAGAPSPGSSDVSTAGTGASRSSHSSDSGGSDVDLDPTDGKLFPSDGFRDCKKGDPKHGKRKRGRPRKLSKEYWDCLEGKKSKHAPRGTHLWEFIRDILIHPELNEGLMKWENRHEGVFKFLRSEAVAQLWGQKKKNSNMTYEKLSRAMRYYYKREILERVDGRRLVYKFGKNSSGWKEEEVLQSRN
Particulars: protein: recombinant; tags: N-terminal GST; dsDNA, one strand shown. The gist of the method:
as §1

For another assay, the target named is CRX (Homo sapiens, UniProt O43186 1-299). Particulars: protein: recombinant; tags: N-terminal GST; dsDNA, one strand shown. In a few lines:
as §1

The target in a further assay is ETV1 (Homo sapiens, UniProt P50549 1-477). Particulars: protein: recombinant; tags: N-terminal GST; dsDNA, one strand shown. The gist of the method: as §1
Sequence of ETV1 (P50549 whole entry): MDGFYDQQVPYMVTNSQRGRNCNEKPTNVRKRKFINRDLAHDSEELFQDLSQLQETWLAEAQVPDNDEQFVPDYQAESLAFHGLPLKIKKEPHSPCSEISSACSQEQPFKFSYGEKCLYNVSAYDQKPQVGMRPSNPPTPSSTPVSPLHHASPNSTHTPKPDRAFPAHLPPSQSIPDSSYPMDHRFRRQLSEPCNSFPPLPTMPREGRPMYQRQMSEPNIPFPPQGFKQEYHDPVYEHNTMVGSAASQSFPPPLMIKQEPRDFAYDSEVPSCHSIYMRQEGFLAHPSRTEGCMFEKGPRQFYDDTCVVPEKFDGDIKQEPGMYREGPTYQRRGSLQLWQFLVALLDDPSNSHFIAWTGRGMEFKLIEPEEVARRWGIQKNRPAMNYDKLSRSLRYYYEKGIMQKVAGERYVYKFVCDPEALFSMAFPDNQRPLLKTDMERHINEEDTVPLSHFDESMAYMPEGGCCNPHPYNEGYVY

Sequence of CRX (O43186 whole entry): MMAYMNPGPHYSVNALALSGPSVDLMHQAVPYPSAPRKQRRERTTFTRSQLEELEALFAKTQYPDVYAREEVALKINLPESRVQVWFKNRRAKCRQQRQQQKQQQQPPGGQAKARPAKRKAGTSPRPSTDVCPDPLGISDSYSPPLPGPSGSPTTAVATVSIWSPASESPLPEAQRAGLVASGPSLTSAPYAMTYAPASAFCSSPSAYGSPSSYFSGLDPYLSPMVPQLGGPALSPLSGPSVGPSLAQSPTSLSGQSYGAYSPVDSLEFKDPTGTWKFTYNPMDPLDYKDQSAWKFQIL
Sequence of HSF1 (Q00613 whole entry): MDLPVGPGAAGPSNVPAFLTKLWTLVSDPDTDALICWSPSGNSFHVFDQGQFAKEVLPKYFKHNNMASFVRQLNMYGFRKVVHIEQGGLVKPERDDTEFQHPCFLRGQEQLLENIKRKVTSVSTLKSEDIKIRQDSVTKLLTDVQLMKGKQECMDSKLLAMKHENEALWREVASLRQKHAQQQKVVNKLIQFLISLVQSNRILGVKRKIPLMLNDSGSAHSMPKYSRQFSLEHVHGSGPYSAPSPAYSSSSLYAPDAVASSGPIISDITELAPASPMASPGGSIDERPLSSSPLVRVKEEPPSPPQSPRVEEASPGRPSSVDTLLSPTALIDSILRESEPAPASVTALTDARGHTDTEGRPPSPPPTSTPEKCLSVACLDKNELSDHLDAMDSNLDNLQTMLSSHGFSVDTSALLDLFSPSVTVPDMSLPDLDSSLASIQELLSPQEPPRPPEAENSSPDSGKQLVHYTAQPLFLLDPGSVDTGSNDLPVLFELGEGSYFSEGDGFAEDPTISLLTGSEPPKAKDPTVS
Sequence of SPIB (Q01892 whole entry): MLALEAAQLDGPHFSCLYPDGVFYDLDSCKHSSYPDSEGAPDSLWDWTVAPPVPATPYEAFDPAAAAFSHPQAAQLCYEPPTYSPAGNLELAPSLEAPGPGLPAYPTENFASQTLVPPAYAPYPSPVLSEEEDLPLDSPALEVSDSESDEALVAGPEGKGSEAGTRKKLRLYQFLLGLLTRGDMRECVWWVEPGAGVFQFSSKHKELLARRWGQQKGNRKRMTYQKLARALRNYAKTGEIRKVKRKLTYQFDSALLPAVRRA
Sequence of ELF4 (Q99607 whole entry): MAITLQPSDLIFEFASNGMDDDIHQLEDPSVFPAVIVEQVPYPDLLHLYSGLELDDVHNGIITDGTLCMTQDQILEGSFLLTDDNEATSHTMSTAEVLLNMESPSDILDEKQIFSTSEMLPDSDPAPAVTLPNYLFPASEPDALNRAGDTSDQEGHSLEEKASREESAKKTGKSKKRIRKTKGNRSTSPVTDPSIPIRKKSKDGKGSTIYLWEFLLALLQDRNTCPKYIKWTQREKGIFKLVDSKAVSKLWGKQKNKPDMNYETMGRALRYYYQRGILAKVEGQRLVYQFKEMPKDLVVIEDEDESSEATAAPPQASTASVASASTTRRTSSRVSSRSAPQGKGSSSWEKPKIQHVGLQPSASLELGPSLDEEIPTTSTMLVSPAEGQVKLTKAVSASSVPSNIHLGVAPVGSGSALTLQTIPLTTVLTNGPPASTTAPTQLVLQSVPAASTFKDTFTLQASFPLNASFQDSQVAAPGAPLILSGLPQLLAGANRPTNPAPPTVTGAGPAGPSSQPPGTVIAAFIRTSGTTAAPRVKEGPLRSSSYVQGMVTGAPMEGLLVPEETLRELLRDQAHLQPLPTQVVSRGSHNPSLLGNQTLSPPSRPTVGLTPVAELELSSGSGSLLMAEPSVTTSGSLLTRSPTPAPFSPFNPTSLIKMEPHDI
Sequence of ELF1 (P32519 whole entry): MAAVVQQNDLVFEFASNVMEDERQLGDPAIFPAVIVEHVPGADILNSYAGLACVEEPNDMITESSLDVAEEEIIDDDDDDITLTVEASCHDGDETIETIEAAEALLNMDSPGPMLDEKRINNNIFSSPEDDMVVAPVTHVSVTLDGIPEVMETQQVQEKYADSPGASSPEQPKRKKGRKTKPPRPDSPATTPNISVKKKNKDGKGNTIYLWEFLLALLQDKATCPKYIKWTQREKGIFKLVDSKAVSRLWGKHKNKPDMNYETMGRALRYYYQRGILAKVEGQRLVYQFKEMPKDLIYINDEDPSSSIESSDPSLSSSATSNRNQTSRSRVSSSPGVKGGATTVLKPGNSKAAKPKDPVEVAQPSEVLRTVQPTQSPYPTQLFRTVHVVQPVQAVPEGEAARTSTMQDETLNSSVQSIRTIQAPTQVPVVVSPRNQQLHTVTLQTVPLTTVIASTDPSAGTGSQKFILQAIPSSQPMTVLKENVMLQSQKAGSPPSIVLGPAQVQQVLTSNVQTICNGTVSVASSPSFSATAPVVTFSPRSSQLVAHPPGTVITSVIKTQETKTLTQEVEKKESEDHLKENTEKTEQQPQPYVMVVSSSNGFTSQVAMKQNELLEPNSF

With CCTCAT, the binding signal with FLI1 is 1.35 fold enrichment (6-mer frequency, TF over GST control); in the assay with ELK1, 1.3 fold enrichment (6-mer frequency, TF over GST control); in the assay with GABPA, 1.34 fold enrichment (6-mer frequency, TF over GST control); with ERG, 1.34 fold enrichment (6-mer frequency, TF over GST control); with ELF1, 1.35 fold enrichment (6-mer frequency, TF over GST control); with EHF it was 1.39 fold enrichment (6-mer frequency, TF over GST control). The binding signal in the assay with SPI1 is 1.67 fold enrichment (6-mer frequency, TF over GST control); in the assay with SPIB, 1.33 fold enrichment (6-mer frequency, TF over GST control); with ELK3 it was 1.23 fold enrichment (6-mer frequency, TF over GST control); in the assay with FEV, 1.26 fold enrichment (6-mer frequency, TF over GST control); in the assay with ETV5, 1.31 fold enrichment (6-mer frequency, TF over GST control); in the assay with HSF1, 1.08 fold enrichment (6-mer frequency, TF over GST control). Further, the binding signal with SPIC is 1.45 fold enrichment (6-mer frequency, TF over GST control); with ELF4 it was 1.39 fold enrichment (6-mer frequency, TF over GST control); with ELK4, 1.3 fold enrichment (6-mer frequency, TF over GST control); with ETV2 it was 1.1 fold enrichment (6-mer frequency, TF over GST control); with ELF3, 1.27 fold enrichment (6-mer frequency, TF over GST control); with CRX it was 1.1 fold enrichment (6-mer frequency, TF over GST control). In addition, the binding signal with ETV1 is 1.37 fold enrichment (6-mer frequency, TF over GST control).
